Bioassay records (PubChem)
Compounds with a hit are over-represented: about 2.3% of the library has one in this group of screens.
CHRM1 agonist – activates human CHRM1 receptor; 360,000 compounds, 0.33% hits; activation, % at 3 µM; CHO-K1 hM1, Fluo-8 calcium fluorescence, agonist mode; 0% DMSO, 100% acetylcholine EC100; P11229;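 active means activation above the run's mean compound activation plus 3 SD, cut at about 16% in these data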;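 further: peak over basal fluorescence ratio within a 140 s kinetic read after compound addition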
Target sequence (P11229 whole entry, looked up): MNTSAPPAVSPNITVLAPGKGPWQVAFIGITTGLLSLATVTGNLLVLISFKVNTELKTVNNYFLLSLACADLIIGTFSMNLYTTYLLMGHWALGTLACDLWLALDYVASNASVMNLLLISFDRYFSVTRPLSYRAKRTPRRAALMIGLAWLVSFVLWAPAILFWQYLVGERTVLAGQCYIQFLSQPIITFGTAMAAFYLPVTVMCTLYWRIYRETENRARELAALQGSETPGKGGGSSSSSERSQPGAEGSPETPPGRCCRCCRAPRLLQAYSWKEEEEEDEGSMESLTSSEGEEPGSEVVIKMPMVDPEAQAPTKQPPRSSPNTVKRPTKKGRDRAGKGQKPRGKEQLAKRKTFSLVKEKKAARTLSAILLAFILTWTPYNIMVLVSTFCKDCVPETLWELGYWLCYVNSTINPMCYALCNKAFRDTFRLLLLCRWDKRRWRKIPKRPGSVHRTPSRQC
CHO-K1 Ca ag – M1 agonist counterscreen hit in parental CHO-K1 cells | 360,000 compounds, 0.48% hits | activation, % at 3 µM | Fluo-8 calcium fluorescence; scaled to maximal ATP response, vehicle zero; in the data active means activation above about 15%;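 further: untransfected CHO-K1 host cells lacking M1 receptor as counterscreen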
CHO-K1 Ca PAM – M1 PAM counterscreen hit in parental CHO-K1 cells; activation, % at 3 µM; ATP EC20, Fluo-8 calcium fluorescence; 0% at ATP EC20, 100% at ATP max; AID 602247; 360,000 compounds, 0.02% hits;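 active means activation above the run cutoff, the mean activation of all test compounds plus 3 SD, cut at about 40% in these data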;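 further: peak over basal fluorescence ratio in a 140 s read after ATP addition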
CHO-K1 Ca antag – counter-screen for M1 antagonists: effect in parental CHO-K1 cells; ATP-induced calcium, Fluo-8 fluorescence; inhibition, % at 3 µM; 360,000 compounds, 0.6% hits; AID 602250;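 active means inhibition above a per-plate cutoff, the plate's mean sample inhibition plus 3 SD, cut at about 24% in these data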;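 further: 0% = DMSO plus EC80 ATP and 100% = DMSO alone without ATP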
CHRM1 antagonist – antagonists of human M1 muscarinic receptor | CHO-K1 hM1, Fluo-8 calcium fluorescence, ACh EC80 antagonist | inhibition, % at 3 µM | 360,000 compounds, 1.3% hits;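 active means percent inhibition above its own plate's cutoff, namely the mean of that plate's compound wells plus 3 SD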;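 further: peak over basal fluorescence ratio during 140 s after agonist addition; 0% = ACh EC80 plus DMSO and 100% = DMSO alone without agonist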
CHRM1 PAM – positive allosteric modulators of human M1 muscarinic receptor. activation, % at 3 µM. CHO-K1 hM1, Fluo-8 calcium fluorescence, ACh EC20; 0% = ACh EC20, 100% = maximal ACh. AID 588819. 360,000 compounds, 0.088% hits; in the data active means activation above about 19%, passing the limit was not always enough
Active calls of the source: *.

SMILES	CHRM1 agonist	CHO-K1 Ca ag	CHO-K1 Ca PAM	CHO-K1 Ca antag	CHRM1 antagonist	CHRM1 PAM
Cc1sc2ncnc(NC3CCN(Cc4ccccc4)CC3)c2c1C	-6	11	11	10	43*	-23
COc1ccc(CN2CCC(CO)(Cc3cccc(C(F)(F)F)c3)CC2)cc1Cn1cccn1	-2	8	10	-7	23*	-18
CNc1nc2c(c(=O)[nH]c(=O)n2C)n1CCCc1ccccc1	-3	1	3	-12	-14	10
Cc1ccc(/C=C/C(=O)O)cc1S(=O)(=O)N1CCCCC1	0	1	-9	-2	40*	24*
CCOC(=O)C1CCCN(C(=O)CSc2ccc(Br)cc2)C1 (stereo not drawn)	-7	0	-10	18	5	-1
CCN1CCN(c2nc(-c3ccccc3)c3ccccc3n2)CC1	-11	3	25	-25	47*	-29
C/C(N)=C(/C#N)C(=O)COC(=O)Cc1coc2ccc3ccccc3c12	-3	19*	2	3	8	3
Fc1ccccc1Oc1nc(-c2ccncc2)nc2ccccc12	-5	1	20	-9	-4	3
COc1ccc(CN2CCOCC2)cc1	-3	0	25	-4	-11	13
O=C(NC(=S)NNC(=O)c1ccccc1O)c1ccccc1	24*	10	20	-15	1	-7
Cn1c(SCC(N)=O)nnc1-c1ccc(S(=O)(=O)N2CCCC2)cc1	-7	1	12	-2	-2	3
Cc1ccc(OCCCNC2CCCC2)cc1	-11	1	21	-12	-6	1
COCCN(C(=O)CSc1nc2ccccc2c(=O)n1C(C)COC)c1c(N)n(Cc2ccccc2)c(=O)[nH]c1=O (stereo not drawn)	-13	1	6	4	7	-22
O=C(C/C=N\OCc1ccc([N+](=O)[O-])cc1)Nc1ccc(F)cc1F	-8	29*	12	4	-15	8
COc1ccccc1C(CNC(=O)c1cccc(S(=O)(=O)Nc2ccc(C)cc2)c1)N(C)C (stereo not drawn)	-5	1	-4	-8	99*	-24
COc1ccc(C(=O)N2CCCN(C)CC2)cc1S(=O)(=O)N(C)Cc1ccccc1	-7	1	-8	-6	11	-4
CC(=O)Nc1ccc(S(=O)(=O)NCCC(=O)OC(C)C(=O)NC2(C#N)CCCCC2)cc1 (stereo not drawn)	-1	0	15	-9	-11	9
COC(=O)c1cc2sccc2n1Cc1nc(-c2ccc(OC)cc2)oc1C	-12	0	6	-11	9	-20
N#C/C(=C\c1ccc(OCC(N)=O)cc1)c1ccccc1	-3	1	5	6	6	-6
O=C1O/C(=C/C(=O)N2CCOCC2)c2ccccc21	0	0	-10	10	7	4
COCCSc1ccccc1C(=O)Nc1ccc(Cl)cn1	-6	1	21	-9	-11	12
CN(c1ccccc1)S(=O)(=O)c1ccc(C(=O)Nc2cccc(S(=O)(=O)N3CCOCC3)c2)cc1	-4	4	-9	13	22	-16
[2H]c1c([2H])c([2H])c(C(=O)c2sc(N3CCCCCC3)nc2-c2ccccc2)c([2H])c1[2H]	-5	0	9	-6	39*	-19
O=[N+]([O-])c1c(NCCCO)cc(Sc2nc3ccccc3s2)c2nonc12	-6	6	8	19	33*	-13
CCOC(=O)C1CCN(CCCSc2ccc(Cl)cc2)CC1	-11	1	-11	2	28*	-19
SMILES	CHRM1 agonist	CHO-K1 Ca ag	CHO-K1 Ca PAM	CHO-K1 Ca antag	CHRM1 antagonist	CHRM1 PAM
Cc1ccc(Nc2nc(NCc3cccs3)nc3ccsc23)c(C)c1	6	7	8	8	13	-15
Cc1ccc(NC(=O)CSc2ncc3ccccn23)cc1C	-16	2	2	-13	-6	-12
CN(Cc1ccc2c(c1)OCCO2)C(=O)CSc1ncnc2sccc12	-1	6	11	-4	-5	2
CCOc1ccc(C(C)NC(=O)C2CCC2)cc1 (stereo not drawn)	-5	0	-14	24*	-4	6
Cc1cc(N2CCCCC2)nc(N2CCCCC2)n1	28*	2	23	-5	15	-14
CCOC(=O)C1CCN(C2=C(NS(=O)(=O)c3ccc(Cl)cc3)C(=O)c3ccccc3C2=O)CC1	30*	1	11	-4	12	-14
CC(NC(=S)Nc1cccc(C(F)(F)F)c1)C(C)(C)C (stereo not drawn)	-2	13	-2	14	46*	-17
CCCNc1ncnc2nc[nH]c12	-2	0	-9	-3	-6	6
CCC(=O)c1ccc(OCC(=O)Nc2cccc(S(=O)(=O)N(C)c3ccccc3)c2)cc1	3	17*	-12	8	56*	-26
Clc1ccc(C2=C3CCCCn4c(-c5ccccc5)c[n+](c43)C2)cc1	-4	0	12	-7	-5	-3
CCOC(=O)c1[nH]c2ccc(Br)cc2c1NC(=O)CCN1CCC(C)CC1	-2	2	24	-13	32*	-14
COc1cc(-c2cc3nc(NCc4ccco4)ccn3n2)cc(OC)c1OC	-3	1	-15	32*	-4	-2
CN1/C(=C\C(=O)CSc2ncn[nH]2)C(C)(C)c2ccccc21	-1	4	-11	26*	20	-9
COC(CNC(=O)C(=O)NCC1CCCN1S(=O)(=O)c1cccs1)OC (stereo not drawn)	0	0	10	-3	-5	9
CCC(=O)N(C(=O)CC)N1CCN(c2ccncc2S(=O)(=O)N2CCCCC2)CC1	-3	2	1	-1	-8	1
CCn1c(SCC(=O)Nc2ccc3c(c2)OCO3)nc2c(c1=O)SC(C)C2 (stereo not drawn)	-3	0	9	0	0	1
CCNc1nc(NC(C)C)nc(N(C#N)C(C)C(=O)N(CC)CC)n1 (stereo not drawn)	-1	0	-6	-2	-8	12
CC(CN(C)C)CN1c2ccccc2Sc2ccccc21 (stereo not drawn)	-6	1	0	10	101*	-28
Cc1ccc(OCC(=O)NCCNC(=O)c2ccccn2)cc1	-4	1	9	-11	4	2
CCCN1CCN(CCCNC(=O)c2ccc3c(Cl)c4c(nc3c2)CCCC4)CC1	-14	0	-3	-17	34*	-29
